The full list was thinned out, with hits kept by preference. The hit rate among all sequences tested is not known here. Values without a mark were called inactive.
test system: T1, Caupolican (Caup) homeodomain DNA-binding domain; assay: PBM E-score (8-mer, recovered from the published 9-mer minima) (E-score (dimensionless, -0.5 to 0.5)); Drosophila protein; higher = stronger relative binding preference, active = 0.31 or more
T1 sequence: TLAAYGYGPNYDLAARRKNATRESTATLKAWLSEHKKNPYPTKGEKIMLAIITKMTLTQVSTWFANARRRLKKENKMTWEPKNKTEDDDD
Experimental: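 Protein binding microarray (PBM): in vitro transcribed/translated Caupolican (Caup) homeodomain DNA-binding domain (residues 214-303) applied at 100 nM to a universal 8-mer PBM array (Agilent AMADID 015681). The 8-mer enrichment score (E-score, range -0.5 to 0.5) was computed, and each 9-mer score is the minimum E-score of its two constituent 8-mers. The E-score is the same for a 9-mer and its reverse complement; 0.31 is the stated binding threshold.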

Point of comparison: ATTTGTTA, “PBM E-score” value 0.219. Against it:
- ACTTGTTG — higher, 0.29
- GTTTGTTA — higher, 0.225
- AGTTGTTC — higher, 0.261
- CCTTGTTC — higher, 0.24
- GCTTGTGA — lower, -0.02
- GTCGGCCA — lower, -0.0886
- GGCGACAA — lower, 0.138
- CACTGAAG — lower, -0.0338
- TCGTCAGA — lower, -0.0168
- AAGAGACA — lower, 0.124
- CATATCAG — lower, 0.0708
- AACCCGCA — lower, -0.135
- AATCTCAG — lower, 0.0346
- CTAAATAA — lower, 0.181
- CTATCAGA — lower, -0.0505
- CCGAGAAC — lower, -0.0456
- AAGGTTAG — lower, -0.0357
- AGGATGGA — lower, -0.124
- CCATGGAC — lower, -0.0492
- GCATGGAC — lower, -0.00539
- ACATGGAA — higher, 0.296
- ACATGGAG — higher, 0.257
- GTTAAGGA — lower, 0.00704
- CCGTACAA — lower, 0.152
- AAGTACAG — lower, 0.204
- AAGTACCA — lower, 0.195
- AAGTACAC — higher, 0.288
- GCGTACAA — higher, 0.256
- AAGTACGA — lower, 0.113
- CAGTACAA — higher, 0.304
- GAGTACAA — higher, 0.262
- GAAGCGAA — lower, -0.0567
- GGGATTCA — lower, -0.0518
- ATTCGTGA — lower, 0.114
- CTCGACAC — lower, 0.105
- GCTGCGGA — lower, -0.178
- ATGAGTTC — lower, 0.0362
- ATCCTTCG — lower, -0.116
- GGGACAAC — lower, 0.178
- CAGTTAGA — lower, -0.0838
- CTTAAACA — lower, 0.159
- GCTAACAA — lower, 0.192
- CGTAACAA — higher, 0.243
- AGTAACAA — higher, 0.266
- GGTAAACA — lower, 0.213
- AGTAAACA — higher, 0.235
- ATTAAACA — higher, 0.271
- TCTAACAA — lower, 0.177
- GAGCAACA — lower, 0.0811
- CGGTAGGA — lower, -0.0619
- AGTAAGAC — lower, 0.0795
- ACTTTCCT — lower, -0.143
- CTTGGTCA — lower, -0.0643
- CATAACAA — higher, 0.308
- TATAACAA — higher, 0.306
- AAGCATCG — lower, -0.00688
- TCCACACA — lower, 0.0566
- AACTTCAT — lower, 0.108
- TCTATCCA — lower, -0.0275
- TTCACGAA — lower, 0.0673
- GACACGGA — higher, 0.286
- CACACGAA — lower, 0.0926
- CACACGGA — lower, 0.00106
- GCCACGTA — lower, -0.0264
- CACACGTA — lower, 0.142
- TACACGCA — higher, 0.29
- GACACGTC — higher, 0.225
- GGAGTTAC — lower, 0.0415
- AAAGGTTG — lower, -0.00255
- CTGGTAAC — lower, 0.115
- AGCCCAGC — lower, -0.172
- CATACTGC — lower, -0.0312
- AAGAGTGC — lower, 0.0487
- AGATCCAT — lower, -0.0856
- GAAGACTC — lower, -0.0665
- ACCTCAAA — lower, -0.032
- CCATCAGA — lower, -0.105
- ATGACAGA — higher, 0.22
- ATGACACC — higher, 0.266
- ATGACAGG — lower, 0.117
- ATGACACA — higher, 0.259
- GTGACACA — higher, 0.245
- GGGACATA — lower, 0.113
- CTGACATC — higher, 0.28
- CTGACATA — higher, 0.22
- ACCAGGCT — lower, -0.045
- AAGGGTTC — lower, -0.134
- ATAAGTAT — lower, 0.0762
- ATTATCGC — lower, 0.0263
- AGGAAGAA — lower, -0.0327
- AGCTAGTA — lower, 0.108

In the case of ACTTGTTC, the “PBM E-score” value is reported as 0.33 (active).
For ACTTGTTA, the “PBM E-score” value was 0.368 (active).
GCTTGTTA was tested, and the “PBM E-score” value was 0.315 (active).
For ACATGGAC, the “PBM E-score” value was 0.338 (active).
In the case of ACATGGAT, the “PBM E-score” value is reported as 0.374 (active).
With AAGTACAT the “PBM E-score” value was 0.402 (active).
In the case of AAGTACAA, the “PBM E-score” value is reported as 0.327 (active).
With TAGTACAA the “PBM E-score” value was 0.38 (active).
For TCGTACAA, the “PBM E-score” value was ≥ 0.37 (active).
For TGTAACAA, the “PBM E-score” value was 0.405 (active).
With TGTAAACA the “PBM E-score” value was ≥ 0.36 (active).
With GGTAACAA the “PBM E-score” value was 0.316 (active).
With GTTAAACA the “PBM E-score” value was 0.339 (active).
With GATAACAA the “PBM E-score” value was 0.32 (active).
TACACGAA was tested, and the “PBM E-score” value was 0.371 (active).
In the case of GACACGTA, the “PBM E-score” value is reported as 0.348 (active).
TACACGTA was tested, and the “PBM E-score” value was 0.361 (active).
TACACGGA was tested, and the “PBM E-score” value was 0.375 (active).
With ATGACATA the “PBM E-score” value was 0.379 (active).
With ATGACATG the “PBM E-score” value was 0.422 (active).
With ATGACATC the “PBM E-score” value was 0.333 (active).
With GTGACATA the “PBM E-score” value was 0.312 (active).

From the supplement of paper PMC3724861
